# Assay outcomes (PubChem BioAssay)
# TDP1 inh – qHTS Assay for Inhibitors of Tyrosyl-DNA Phosphodiesterase (TDP1) | Potency, µM (doses to about 130 µM), without a hit: top-dose activity change, negative = inhibition, most hits filed as inhibitors | recombinant TDP1, AlphaScreen DNA substrate cleavage | 0.28% of 350,000 active | Tyrosyl-DNA phosphodiesterase 1 (Homo sapiens), Q9NUW8; further: on the % scale 0 is the no-effect control and ±100 the full control effect; nearly all actives have a fitted effect of over 40% in size
# Target sequence (Q9NUW8 whole entry, looked up): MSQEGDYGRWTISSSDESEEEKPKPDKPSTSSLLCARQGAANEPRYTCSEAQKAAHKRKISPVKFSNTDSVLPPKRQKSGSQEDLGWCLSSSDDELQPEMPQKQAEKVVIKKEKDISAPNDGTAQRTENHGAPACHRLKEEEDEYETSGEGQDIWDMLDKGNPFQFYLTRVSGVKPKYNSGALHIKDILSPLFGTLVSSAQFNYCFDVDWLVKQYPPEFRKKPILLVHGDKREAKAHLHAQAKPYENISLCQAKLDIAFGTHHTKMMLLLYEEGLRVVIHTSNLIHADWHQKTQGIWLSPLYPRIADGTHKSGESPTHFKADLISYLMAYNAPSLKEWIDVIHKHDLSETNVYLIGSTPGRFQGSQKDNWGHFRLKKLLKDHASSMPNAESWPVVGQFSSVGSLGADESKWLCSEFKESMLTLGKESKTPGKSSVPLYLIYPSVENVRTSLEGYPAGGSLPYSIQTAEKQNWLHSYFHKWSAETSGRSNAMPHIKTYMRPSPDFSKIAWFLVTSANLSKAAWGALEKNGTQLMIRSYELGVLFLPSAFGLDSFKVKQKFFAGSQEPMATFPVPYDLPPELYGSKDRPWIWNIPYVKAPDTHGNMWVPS
#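 Recombinant E. coli-expressed Tdp1 (1 nM) preincubated with compound 15 min at RT, then 5'-biotin/3'-phosphotyrosine-FITC DNA substrate (15 nM) added for 5 min. AlphaScreen beads (10 ug/ml) added, 10 min RT; tyrosine-FITC cleavage read as signal loss.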
# Sfp inh – qHTS Assay for Inhibitors of Bacillus subtilis Sfp phosphopantetheinyl transferase (PPTase); Biochemical Sfp PPTase activity, qHTS; Potency, µM, without a hit: largest response in the series, negative = inhibition, actives largely listed as inhibitors; 3.5% of 310,000 active;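 further: the enzyme is Sfp with the accession as filed and its product quenches rhodamine fluorescence; 0% = enzyme reaction without inhibitor and -100% = no enzyme wells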
#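 Buffer: 50 mM Hepes-Na pH 7.6, 10 mM MgCl2, 0.01% Nonidet P-40, 0.01% BSA. Enzyme 15 nM, pre-exposed to compound 15 min; substrates then added and fluorescence change tracked over 30 min.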
# JMJD2A Tudor inh – qHTS Assay for Inhibitors of JMJD2A-Tudor Domain; Lysine-specific demethylase 4A (Homo sapiens), O75164; AlphaScreen JMJD2A-Tudor / H3K4me3 peptide binding; Potency, µM (doses to about 114 µM), for inactives: top-dose activity change, negative = inhibition, most hits filed as inhibitors; 4.4% of 390,000 active; AID 504339, 2011; further: on the % scale 0 is the no-effect control and ±100 the full control effect; nearly all actives have a fitted effect of over 50% in size
# BAZ2B block – qHTS Assay for Inhibitors of BAZ2B; AlphaScreen BAZ2B-H3K14Ac peptide displacement; Potency, µM (series often up to 114 µM), inactives show at the top dose activity change, negative = inhibition, hits mostly inhibitors; 4.4% of 360,000 active; AID 504333, 2011; further: on the % scale 0 is the no-effect control and ±100 the full control effect; nearly all actives have a fitted effect of over 60% in size
#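 Protein-peptide AlphaScreen: BAZ2B 50 nM, b-H3K14Ac 50 nM, 1x PBS pH 7.4 + 0.01% Tween-20. Preincubation 30 min RT; cpd 30 min RT (top 110 uM); beads 20 min RT, light-protected.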
# HP1b chromo inh – HTS for Inhibitors of HP1-beta Chromodomain Interactions with Methylated Histone Tails. AID 540317, 2011. 0.56% of 390,000 active. AlphaScreen HP1-beta / biotin-H3K9me3 peptide binding. Potency, µM (series often up to 114 µM), without a hit: at the highest dose activity change, negative = inhibition, hits mostly inhibitors; further: nearly all actives have a fitted effect of over 70% in size
# Target sequence (P83916 whole entry, looked up): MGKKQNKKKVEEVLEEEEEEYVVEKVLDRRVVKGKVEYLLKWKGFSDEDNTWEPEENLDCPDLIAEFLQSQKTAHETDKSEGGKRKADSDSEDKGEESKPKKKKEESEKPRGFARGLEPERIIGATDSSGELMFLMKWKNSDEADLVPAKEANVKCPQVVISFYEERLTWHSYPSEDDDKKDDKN
#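 HP1-beta protein (50 nM final) preincubated 30 min at room temperature with biotinylated H3(1-18)K9me3 peptide (50 nM) in PBS pH 7.4, 0.01% Tween-20, then compound added for 30 min. AlphaScreen streptavidin donor/nickel chelate acceptor beads (10 ug/mL final), 30 min dark, luminescence read.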
# G9a block – qHTS Assay for Inhibitors of Histone Lysine Methyltransferase G9a; AID 504332, 2011; G9a H3K9 monomethylation, AlphaScreen, 2 h; Histone-lysine N-methyltransferase EHMT2 (Homo sapiens), Q96KQ7; Potency, µM (highest dose often 102 µM), without a hit: top-dose activity, negative = inhibition, hits mostly inhibitors; 8.8% of 350,000 active; further: on the % scale 0 is the no-effect control and ±100 the full control effect; nearly all actives have a fitted effect of over 75% in size
#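 Using a bead-based AlphaScreen, monomethylated H3K9 product from 2 h room-temperature reactions (G9a 20 nM, peptide 500 nM, SAM 20 uM) was detected with 0.5 ug/mL rabbit anti-H3K9me1 antibody.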
# * = called active by the depositor; u = inconclusive; x = no result given; ! = not active in a repeat; [ ] = remark or other dose. A selection: hits, their analogues and other compounds. The true share with any hit is near 12%. The call rests on the fitted dose curve; in most records, active means well fitted curve in the direction sought with a large enough effect; inconclusive means small, poorly fitted or top-dose-only effect, or another doubt; inactive means no such curve, though single readings can be large; an effect the other way counts as inactive or inconclusive. Potency means the concentration at half of the fitted maximal effect.
SMILES,TDP1 inh,Sfp inh,JMJD2A Tudor inh,BAZ2B block,HP1b chromo inh,G9a block
CCOc1ccccc1N1CCN(Cc2cccc(OC)c2OC)CC1,-1.0%,-1.4%,1.78µM*,u,u,u
O=C(Cc1c[nH]c2ccccc12)NNCc1ccc(N(CCCl)CCCl)cc1,x,x,u,x,10.8%[57 µM],x
O=C1NC(=O)C(=O)C(=O)N1,4.9%[56.1 µM],14.1µM*,x,x,x,x
O=C(O)c1c[nH]c2ccc(S(=O)(=O)N(CCCl)CCCl)cc12,5.7%,5.1%,-6.2%,2.2%,28.1%,17.8µM*
CSSC,12.1%,x,x,x,x,x
O=C(Nc1ccc(Oc2ccc(Cl)cc2)c(Cl)c1)c1cc(I)cc(I)c1O,12.6%,-7.8%,79.4µM*,u,-12.9%,u
CCc1ccc(/C=C(/C#N)C(N)=S)cc1,2.2%,u,-34.0%,u,u,8.91µM*
O=C(/C=C\c1ccc(Cl)cc1)N[C@@]12CCC(=O)[C@@H]3Oc4c(O)ccc5c4[C@@]31CCN(CC1CC1)[C@@H]2C5,3.6%,17.7%,x,x,x,x
CC(C)(C)OC(=O)N1CC[C@H]1COc1cnc[c]([Sn]([CH3])([CH3])[CH3])c1,6.1%[21 µM],12.3%,x,x,x,16.1%[12.7 µM]
O=P(C(Cl)Cl)(N1CCOCC1)N1CCOCC1,0.0%,20.1%,-8.5%,4.2%,-21.6%,-2.7%
CCOc1ccc(N2C(=O)NC(=O)/C(=C\c3ccccc3[N+](=O)[O-])C2=O)cc1,-5.6%,44.7µM*,-13.1%,-18.4%,28.6%,31.6µM*
CCOC(=O)CSCCOc1ccc(C=C2C(=O)NC(=O)NC2=O)cc1OC,-8.6%,-84.7%,-18.9%,u,31.4%,22.4µM*
C[C@@]12CCC(=O)C=C1C=C[C@H]1[C@H]3CC[C@](O)(CCC(=O)O)[C@]3(C)CC[C@@H]12,16.4%[21 µM],21.0%,x,x,x,8.5%[21.5 µM]
COc1ccccc1CN1CCN(Cc2ccc(Cl)cc2)CC1,-2.5%,79.4µM*,39.8µM*,17.8µM*,u,3.55µM*
CCOc1cccc(=NC2CCCCC2)c2c(C)n(C)c(C)c12,x,-6.2%,u,u,u,50.1µM*
Clc1ccccc1CN1CCN(c2ccccc2Cl)CC1,-9.8%,-18.4%,5.62µM*,35.5µM*,u,12.6µM*
CCCCCCCCCCCCCC(=O)O[C@@H]1[C@@H](C)[C@@]2(O)[C@@H](C=C(CO)C[C@@]3(O)C(=O)C(C)=C[C@@H]23)C2C(C)(C)[C@@]21OC(C)=O (stereo partly specified),5.2%[56.1 µM],x,x,x,x,7.94µM*!
CN(C)CCN(C)CCc1ccc(Cl)c(Cl)c1,9.8%,16.2%,x,x,x,-2.0%[59 µM]
Cc1cccc(C)c1N,6.5%,x,x,x,x,x
COc1ccc2[nH]c3c(c2c1)CCNC3C (stereo unspecified),2.4%,11.7%,-22.6%,-23.5%,45.4%,18.6%
Cc1ccccc1NC(=O)CCl,x,15.4%,-9.1%,0.1%,36.1%,4.9%
Cc1ccc2[nH]c(=S)n(-c3cccnc3)c(=O)c2c1,x,-3.5%,u,0.9%,20.0%,44.7µM*
Fc1cccc(F)c1CN1CCN(c2ccc(Cl)cc2)CC1,x,2.7%,-17.8%,-6.8%,-1.4%,13.4%
Cc1[nH]n(-c2ccccc2)c(=O)c1C(c1ccc([N+](=O)[O-])cc1)c1c(C)[nH]n(-c2ccccc2)c1=O,3.4%,-11.4%,17.8µM*,39.8µM*,35.5µM*,11.2µM*
O=C(CN1CCCCC1)c1ccc2c(c1)OCO2,x,13.2%,-14.1%,-5.1%,30.8%,u
SMILES,TDP1 inh,Sfp inh,JMJD2A Tudor inh,BAZ2B block,HP1b chromo inh,G9a block
C=CCn1c(O)c(/C(CC)=N/NC(=S)Nc2ccccc2)c(=O)[nH]c1=O,39.8µM*,22.4µM*,-10.3%,-9.5%,17.6%,x
N#CC(O[C@@H]1OC(COC2OC(CO)C(O)C(O)[C@@H]2O)C(O)C(O)C1O)c1ccccc1 (stereo partly specified),-4.5%[56.1 µM],24.5%,x,x,x,-38.3%[2.33 µM]
COc1ccccc1N1CCN(Cc2ccc(F)cc2)CC1,2.5%,5.8%,-20.1%,-11.3%,27.0%,-33.7%
O=C(CN1CCCCC1)c1ccc(OC(F)F)cc1,5.3%,3.6%,-20.6%,-28.8%,39.9%,u
Cc1ccc2c(c1)CC1(CN2C)C(=O)NC(=O)N(CCc2ccccc2)C1=O (stereo unspecified),7.1%,-26.7%,2.1%,-3.9%,47.3%,7.94µM*
N#Cc1ccc(CN2CC3(CCNCC3)C2)cc1,x,-18.9%,x,x,x,-3.6%[12.7 µM]
CCOC(=O)C(SP(=S)(OC)OC)c1ccccc1 (stereo unspecified),-4.3%,u,x,x,x,x
COc1ccccc1N1C(=O)NC(=O)C2(Cc3cc(C)ccc3N(C)C2)C1=O (stereo unspecified),5.7%,-17.3%,-30.1%,-4.6%,29.9%,8.91µM*
O=C1NC(=O)N(c2ccccc2F)C(=O)/C1=C/c1cn(CC(=O)N2CCOCC2)c2ccccc12,x,u,-0.4%,-0.5%,39.5%,15.8µM*
CN(C)c1ccc(C=C2C(=O)NC(=S)NC2=O)cc1[N+](=O)[O-],-14.7%,-87.1%,35.5µM*,u,u,7.08µM*
Cc1cccc(C2=NCC(=O)N(CC(=O)NCc3ccco3)c3sc4c(c32)CCCC4)c1,-4.4%,22.4µM*,50.1µM*,44.7µM*,-22.4%,u
CC(=O)N1CC[N+](C)(C)CC1,-3.7%,0.1%,x,x,x,-3.2%[59 µM]
O=C(O)c1ccc2c(c1)C1C(Cl)C(Sc3ccccc3[N+](=O)[O-])CC1C(c1cccc([N+](=O)[O-])c1)N2 (stereo unspecified),-5.8%,u,-21.8%[11.4 µM],17.8µM*,39.8µM*,20µM*
COC(=O)c1ccccc1OP(=O)(c1cccc([N+](=O)[O-])c1)c1cccc([N+](=O)[O-])c1,3.6%,6.0%,-21.5%,u,u,x
c1ccc(OP(Oc2ccccc2)Oc2ccccc2)cc1,8.2%,x,x,x,x,x
Cc1ccc(Cl)cc1N1CCN(C(=O)C2CCN(Cc3nc(-c4ccc(Cl)cc4)oc3C)CC2)CC1,4.6%,x,u,8.91µM*,-15.6%,u
CCOC(=O)C1CCN(/C=C2\C(=O)NC(=S)N(CC)C2=O)CC1,1.2%,79.4µM*,-12.4%,-1.3%,67.3%,-6.6%
O=C1CC2OCC=C3CN4CC[C@]56c7ccccc7N1C5C2[C@H]3C[C@H]46 (stereo partly specified),12.2%,25.9%,x,x,x,16.7%[59 µM]
Cc1ccc(C)c(NC(=O)c2cc[n+](C)cc2)c1,0.2%,1.6%,-26.9%,-24.5%,31.7%,31.6µM*
